The text below walks through data of ChEMBL document CHEMBL4513216, “Probing the Open Global Health Chemical Diversity Library for Multistage-Active Starting Points for Next-Generation Antimalarials” (ACS Infect Dis, 2020).

About 8,600 (12%) of roughly 69,000 compounds showed an effect of 50% or more. The entries come from a sample that favours strong results as a whole.

This test relates to Plasmodium berghei. Description: Screen against P. berghei liver stage (PbLuc), transformed with Luciferase, at 10uM. In kind it is functional, HepG2. The conditions noted are these: tested at 10 uM.
For the molecule `CCC(C(=O)Nc1ccc(-c2nc(C)n[nH]2)cc1)N1CCCC1=O` (centres undefined), the INHIBITION worked out at 59.1%.

Regarding `Cc1ccc(CN2CCC3(CCC3NC(=O)c3ccn(C)c3)CC2)s1` (centres undefined), the INHIBITION turned out to be -6.39%.

On to `Cc1cnn(CC2CCCCN2CC(=O)N(C)Cc2ccc(C)o2)c1` (centres undefined), for which the INHIBITION stood at 53.4%.

With `COc1cc(CNCc2ccnc(N3CCOCC3)c2)cc(Cl)c1OC`, the INHIBITION amounted to 40.3%.

Turning to `CN(C)C(=O)c1cn2cc(-c3cccc(Cl)c3)n(CC3CC3)c(=O)c2n1`, the INHIBITION is 17.8%.

With `CCOc1ccc(N(C)S(=O)(=O)c2c[nH]c(C(C)C)n2)cc1`, the INHIBITION was 10.3%.

Consider `CN1CCN(C(=O)C2CCN(c3cccnn3)C2)CC1` (centres undefined), for which the INHIBITION is recorded as -18.9%.

As for `O=C1N(c2cccnc2)CCC12CCCN(Cc1cccnc1)C2` (centres undefined), the INHIBITION is recorded as -52.3%.

Consider `COCc1cc(N2CCOC(c3ccc(F)cc3)C2)ncn1` (centres undefined), for which the INHIBITION is listed as 38.3%.

With `CC(C)(C)n1nc(C(=O)NCC2(C(N)=O)CCOCC2)cc1C1CC1`, the INHIBITION is 21.7%.

For `Cc1cc(C)c(S(=O)(=O)Nc2cccc3c2OCCO3)cc1C(=O)O`, the INHIBITION is 50%.

For the molecule `CC(C)C(=O)N1CCN(C(=O)c2cscn2)[C@H]2CS(=O)(=O)C[C@H]21`, the INHIBITION was determined as 26.8%.

Turning to `C[C@@H]1CN(CCc2ccccc2)C[C@]12CCN(CC(=O)N(C)C)C2=O`, the INHIBITION came to -29.5%.

For the molecule `NC(=O)C(CNC(=O)CCc1ccccc1)Cc1ccc(F)cc1` (centres undefined), the INHIBITION was 33.4%.

For `CSCCCN1CCC(c2nnc(Cn3ccnc3)n2C2CC2)CC1`, the INHIBITION worked out at -79.3%.

Regarding `CCn1cc(CN2CCC(c3nnc(CN(C)C)n3CC)CC2)cn1`, the INHIBITION is given as 15.1%.

Take `CSCCN1CCC(NC(=O)c2cccc(C3CCCNC3)c2)CC1` (centres undefined): the INHIBITION amounted to 50.8%.

On to `CC(C)n1[nH]c(=O)c2c1NC(=O)CC2c1ccc(S(C)(=O)=O)cc1` (centres undefined), for which the INHIBITION is -2.43%.

Turning to `CS(=O)(=O)N1C[C@H]2CC[C@@H](C1)N(CCC(=O)NCc1ccco1)C2`, the INHIBITION is on record as 13.2%.

As for `COCCN1CCN(Cc2nc(-c3ccoc3)no2)CC1`, the INHIBITION was 31.1%.

In the case of `Cc1nn(C)c(N(C)C)c1CNCc1ccccc1CO`, the INHIBITION came to 15.3%.

In the case of `COCCCn1ccnc1-c1cnc(OC)nc1`, the INHIBITION is reported as 10.1%.

Take `Cc1noc([C@@H]2C[C@H]3OCC[C@H]3N(Cc3sccc3C)C2)n1`: the INHIBITION came out at 54.4%.

For `C[C@@H]1C[C@H](C(F)(F)F)n2nc(C3CCN(S(=O)(=O)N(C)C)CC3)cc2N1`, the INHIBITION is -2.11%.

On to `CCn1cc(CN2CCC(c3ccncc3)CC2)cc1C#N`, for which the INHIBITION is 13%.

Take `CCNCCC(Cc1ccccc1)c1ccco1` (centres undefined): the INHIBITION is on record as 31.2%.

Turning to `COCCn1cc2c(n1)C(CNCc1ccc(F)cc1)OCC2` (centres undefined), the INHIBITION is listed as 13.5%.

In the case of `CCOCC1CN(C)Cc2cnn(CC3CCCC3)c21` (centres undefined), the INHIBITION was 36.8%.

With `Cn1cnnc1CNC(=O)c1ccc(Br)cc1O`, the INHIBITION is recorded as -48.5%.

On to `CCCc1cc(C(=O)N(Cc2cccnc2)C2CCCCC2)[nH]n1`, for which the INHIBITION is recorded as -9.87%.

Take `CNC(=O)C1CNCCN1C(=O)c1ccc(C(F)(F)F)nc1C` (centres undefined): the INHIBITION is given as -15.3%.

For the molecule `O=C(C1CCC1)N1C[C@H]2CC[C@@H](C1)N(S(=O)(=O)c1cccnc1)C2`, the INHIBITION was -70.7%.

With `Cc1ccsc1CN1C[C@@H]2COC[C@]2(COCC(=O)N(C)C)C1`, the INHIBITION worked out at -4.32%.

Turning to `Cc1n[nH]c(SCCNC2CCN(c3nc4ccccc4s3)CC2)n1`, the INHIBITION is given as 50.2%.

With `Cc1ccccc1CSc1nc(N)cc(N2C[C@H](O)[C@@H](N(C)C)C2)n1`, the INHIBITION was 58.2%.

For `CCC(CC)c1cc(CNC(=O)N2CCCC(N(C)C)C2)on1` (centres undefined), the INHIBITION was -34%.

Take `CCc1cc(N(C)Cc2nonc2C)nc(N2CCOCC2)n1`: the INHIBITION is listed as 27.7%.

Regarding `Cc1ccc(CNC(=O)NCCCO)cc1`, the INHIBITION is given as 0.914%.

As to `Cc1ccc(OC2CCN(S(=O)(=O)N(C)C)CC2)nc1`, the INHIBITION is reported as 35.4%.

Regarding `COc1ccc(CCNC(=O)C(C)Nc2cc(C)ccc2C)cc1` (centres undefined), the INHIBITION was determined as 44.9%.

As for `CC(C)c1nc(CN(C)C(=O)CNC(N)=O)cs1`, the INHIBITION is 41.5%.

Regarding `CCn1cc(CN2CCCN(C(=O)CCSC)CC2)cn1`, the INHIBITION is recorded as 5.9%.

Take `CC(=O)NC1CCCN(C(=O)NCc2cc[nH]n2)C1` (centres undefined): the INHIBITION is recorded as 31.9%.

As for `Cc1cnc(NC(=O)CSC2CCc3ccccc3NC2=O)s1` (centres undefined), the INHIBITION is on record as 54.6%.

Take `Cc1cccc(C(=O)N2C[C@@H]3CCN(c4cccnc4)C[C@@H]3C2)c1`: the INHIBITION was 23.3%.

On to `CN1CC2(CCN(C(=O)c3ccc(-n4cccn4)cc3Cl)C2)OC1=O` (centres undefined), for which the INHIBITION was determined as 32.5%.

With `Cn1c(=O)oc2cc(S(=O)(=O)N3CCC(c4ccccc4)C3)c(Cl)cc21` (centres undefined), the INHIBITION is 55%.

As for `O=C(Cc1ccon1)N1CCc2cc(Br)sc2C1`, the INHIBITION is -28.9%.

In the case of `Cn1ccnc1C1CCN(S(=O)(=O)c2ccc3oc(=O)[nH]c3c2)CC1`, the INHIBITION was determined as 59.7%.

For `CC(C)NC(=O)c1cc2c(c3ccccc3n2C)n1C(=O)N(C)C`, the INHIBITION worked out at 36.9%.

On to `Cc1nc2c(c(NC3CC3)n1)CCN(C(=O)CCO)CC2`, for which the INHIBITION worked out at 56.7%.

Take `Cc1cccc(S(=O)(=O)N2CC[C@H]3[C@H]2CCN3c2ncccn2)c1`: the INHIBITION is given as 5.36%.

On to `COc1ccc(CN2CCc3ncnc(OC(C)C)c3CC2)cc1`, for which the INHIBITION came out at 56.7%.

As to `Cc1occc1C(=O)N1CCCC2(CCN(c3ccsc3)C2=O)C1` (centres undefined), the INHIBITION is 56.7%.
